Experimental findings from PubChem BioAssay (NCATS) are described below.

Experiment [1] can be described thus: qHTS Assay for Identification of Small Molecule Agonists for Hypoxia Response Element Signaling Pathway (AID 914; active = well fitted activation curve with a large enough effect in the signal ratio, with a control signal flat, not every such curve was filed as active; the % refers to the signal ratio; note: potency is the fitted concentration of half-maximal effect). The note with it: ME-180 (cervical carcinoma) HRE-bla reporter, beta-lactamase ratio, CoCl2, 17 h; activation: stronger effect = higher value. In short, it runs like this:
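In Opti-MEM containing 0.5% dialyzed FBS and 10 mM HEPES, ME-180 HRE-bla cells received a compound titration and EC50 CoCl2. They were incubated 17 hours, then CCF4-loaded 2.5 hours at room temperature before ratio reading.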

Experiment [2] concerns the target Muscarinic acetylcholine receptor M1 (Rattus norvegicus) (UniProt P08482). The experiment is described as follows: qHTS Assay for Antagonists of Acetylcholine Muscarinic M1 Receptor: Kinetic Measurement of Intracellular Calcium Response (AID 943; active = well fitted curve in the direction sought with a large enough effect; an effect the other way counts as inactive or inconclusive; note: potency is the fitted concentration of half-maximal effect; nearly all actives have a fitted effect of over 75% in size). The essentials: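 Rat M1-CHO cells, 2000/well, overnight → Fluo-4 no-wash dye with probenecid, 1 h 37C → compound 10 min, room temp → basal read 6 s → carbachol EC80 (100 nM) → 4 min kinetic read; peak/basal.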

For experiment [3] the target is unchanged. The experiment is described as follows: qHTS Assay for Antagonists of Acetylcholine Muscarinic M1 Receptor: Measurement of IP-One Response (AID 944; active = well fitted curve in the direction sought with a large enough effect; an effect the other way counts as inactive or inconclusive; note: nearly all actives have a fitted effect of over 75% in size; note: potency is the fitted concentration of half-maximal effect). The essentials: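 M1-CHO (rat), 2000 cells/well, overnight recovery; cpd 10 min; carbachol EC80 (200 nM), 30 min, HEPES buffer + 50 mM LiCl pH 7.4; IP-One HTRF, Ex 337, Em 620/665 nm.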
Background: qHTS replaces the single test concentration by a dilution series.

The nature of experiment [4]: qHTS Assay for Identification of Small Molecule Agonists for Thrombopoietin (TPO) Signaling Pathway (AID 917; active = well fitted curve in the direction sought with a large enough effect; an effect the other way counts as inactive or inconclusive; note: % is set by controls: 0 for no effect and ±100 for the full control effect). The essentials:
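Murine Ba/F3 cells expressing human TPO receptor and GPIIb-promoter luciferase, IL-3-starved overnight, given compound plus TPO at 26 pM (EC50). After 24 h at 37 C, 5% CO2, luminescence read.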

A short description of experiment [5]: qHTS Assay for Identification of Small Molecule Antagonists for Thrombopoietin (TPO) Signaling Pathway (AID 918; active = well fitted curve in the direction sought with a large enough effect; an effect the other way counts as inactive or inconclusive; note: potency is the fitted concentration of half-maximal effect; nearly all actives have a fitted effect of over 60% in size). The conditions noted are these: TPO-dependent cell signaling reporter, antagonist mode. The essentials: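 Ba/F3 (murine, hTPO-R, GPIIb-luc reporter); overnight IL-3 withdrawal; cpd + TPO 26 pM final (EC50); 24 h 37 C/5% CO2; Steadylite luminescence after 10 min RT.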

Experiment [6] in a line: qHTS assay for small molecule antagonists of peroxisome proliferator-activated receptor delta signaling (AID 588535; active = well fitted inhibition curve with a large enough effect in the signal ratio, with a control signal flat, not every such curve was filed as active; the % refers to the signal ratio;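 for max response: cells co-treated with a PPAR-delta agonist as stimulator during compound exposure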). The note with it: HEK293T PPARd-UAS-bla, beta-lactamase FRET ratio, 18 h; 460 nm channel. In short, it runs like this: (§1)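 HEK293T PPAR-delta-UAS-bla cells, 4000/well, 2% charcoal/dextran FBS; 5 h 37 C; cpd titration; 18 h 37 C; CCF4 2 h RT; FI 460/530 nm; Hill fit → IC50, efficacy.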

The target of experiment [7] is Peroxisome proliferator-activated receptor delta (Homo sapiens) (UniProt Q03181). The description is as above. The essentials:
as §1

Experiment [8] deals with Peroxisome proliferator-activated receptor gamma (Homo sapiens) (UniProt P37231). The experiment is described as follows: qHTS assay for small molecule antagonists of peroxisome proliferator-activated receptor gamma signaling (AID 588537; active = well fitted inhibition curve with a large enough effect in the signal ratio, with a control signal flat, not every such curve was filed as active; the % refers to the signal ratio; note: potency is the fitted concentration of half-maximal effect). The essentials:
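Antagonist mode, beta-lactamase reporter in HEK293; charcoal/dextran FBS 1%; 3000 cells/well, 37 C 6-6.5 h; cpd titration + rosiglitazone 50 nM final, 16 h 37 C; CCF4, 2 h RT; 460/530 nm; Hill fit → IC50, efficacy.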

Experiment [9] is described as follows: qHTS assay for small molecule activators of the nuclear factor-kappa B (NF-kB) signaling pathway (AID 651749; active = well fitted activation curve with a large enough effect in the signal ratio; the % refers to the signal ratio; note: potency is the fitted concentration of half-maximal effect; for activation: series mostly up to about 77 µM; % of control where 0% means no effect). The conditions noted are these: NF-kB-bla ME-180 cells, beta-lactamase FRET ratio, 16 h; activation: stronger effect = higher value. In short, it runs like this:
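Readout: beta-lactamase reporter driven by an NF-kB response element, detected fluorescently as loss of FRET. Cells were the ME-180 line, treated 16 hr at 37C with pin-transferred compound.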

Experiment [10] has as its target Nuclear receptor subfamily 1 group I member 2 (Rattus norvegicus) (UniProt Q9R1A7). The experiment is described as follows: qHTS assay for small molecule activators of the rat pregnane X receptor (rPXR) signaling pathway (AID 651751). Note: 0% is about no effect. The conditions noted are these: rPXR reporter cells, luciferase (One-Glo), 24 h.
The nature of experiment [11]: qHTS assay for small molecule activators of the human pregnane X receptor (PXR) signaling pathway (AID 720659). Note: 0% is about no effect.
In experiment [12] the target is Glucocorticoid receptor (Homo sapiens) (UniProt P04150). The experiment is described as follows: qHTS assay for small molecule antagonists of glucocorticoid receptor signaling (AID 588533; active = well fitted inhibition curve with a large enough effect in the signal ratio, with a control signal flat, not every such curve was filed as active; the % refers to the signal ratio;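 note: cells stimulated with 2 nM dexamethasone as agonist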; note: potency is the fitted concentration of half-maximal effect). The essentials:
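Antagonist-mode qHTS: compound titrations added to GRE-bla HeLa cells, then dexamethasone 2 nM final; 18 h, 37 C. CCF4 FRET fluorescence normalized to dexamethasone and DMSO; IC50 from Hill fit.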

Experiment [13] addresses Peroxisome proliferator-activated receptor gamma (Homo sapiens) (UniProt P37231). The experiment is described as follows: qHTS assay for small molecule agonists of peroxisome proliferator-activated receptor gamma signaling (AID 588536; active = well fitted curve in the direction sought with a large enough effect in the signal ratio, with a control signal flat, not every such curve was filed as active; the % refers to the signal ratio;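 note: 0% = DMSO basal wells and 100% = rosiglitazone at 2 µM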). In short, it runs like this:
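Test agents, titrated, stimulated HEK293 UAS-bla cells overnight (16 h, 37 C). Substrate CCF4 was then added for two hours at room temperature before fluorescence reading.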

Experiment [14] has as its target Estrogen receptor (Homo sapiens) (UniProt P03372). The experiment is described as follows: qHTS assay for small molecule agonists of estrogen receptor alpha signaling (AID 588514; calls by dose curve;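 note: 0% = vehicle only and 100% = reference agonist; nearly all actives have a fitted effect of over 70% in size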). In short, it runs like this: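 Cells were plated at 5000/well, incubated 4 hrs at 37 C, dosed with compound titration series, incubated 18 hrs at 37 C, loaded with CCF4 dye for 2 hrs at RT, then fluorescence was read.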

Experiment [15] has as its target Bile acid receptor (Homo sapiens) (UniProt Q96RI1). The experiment is described as follows: qHTS assay for small molecule antagonists of farnesoid X receptor signaling (AID 588526; calls by dose curve; note: potency is the fitted concentration of half-maximal effect). The essentials:
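Beta-lactamase reporter antagonist mode: HEK293T FXR-UAS-bla cells, titrated compound, CDCA stimulation, 16 h 37 C, CCF4 dye 2 h RT. Data normalized to CDCA 50 uM and DMSO; Hill-fit IC50.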

Experiment [16] is described as follows: qHTS assay to identify small molecules that stimulate interleukin-8 (IL-8) secretion (AID 651758; active = well fitted activation curve with a large enough effect in the signal ratio; the % refers to the signal ratio; note: potency is the fitted concentration of half-maximal effect; for activation: 0% is about no effect). In short, it runs like this: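 Secreted IL-8 measured by TR-FRET sandwich (cryptate and XL665 antibodies) from THP-1 cells exposed to compound overnight (16 hrs, 37 C).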
Experiment [17] addresses Retinoic acid receptor RXR-alpha (Homo sapiens) (UniProt P19793). The experiment is described as follows: qHTS assay for small molecule agonists of retinoid X receptor alpha signaling (AID 588544; calls by dose curve; note: potency is the fitted concentration of half-maximal effect;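 for activation: 0% = DMSO basal wells and 100% = reference agonist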).
Experiment [18] shares this target. The experiment is described as follows: qHTS assay for small molecule antagonists of retinoid X receptor alpha signaling (AID 588546; active = well fitted inhibition curve with a large enough effect in the signal ratio, with a control signal flat, not every such curve was filed as active; the % refers to the signal ratio;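 note: cells stimulated with 9-cis-retinoic acid as agonist; % is set by controls: 0 for no effect and ±100 for the full control effect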). The conditions noted are these: HEK293T RXRa-UAS-bla, beta-lactamase ratio, antagonist mode. In short, it runs like this: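 Beta-lactamase reporter inhibition, read as CCF4 fluorescence ratio (ex 405, em 460/530 nm) after 2 h at RT. HEK293T UAS-bla cells, 2500/well, were stimulated with 9-cis-RA at 500 or 100 nM final alongside test compound for 18 h at 37 C.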

A short description of experiment [19]: qHTS assay for small molecule agonists of retinoid X receptor alpha signaling (AID 588544).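 For activation: 0% = DMSO basal wells and 100% = reference agonist.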 Note: potency is the fitted concentration of half-maximal effect. The conditions noted are these: HEK293T RXRa-UAS-bla, beta-lactamase reporter, 18 h; 530 nm emission.
In experiment [20] the target is Androgen receptor (Homo sapiens) (UniProt P10275). The experiment is described as follows: qHTS assay for small molecule agonists of androgen receptor signaling (AID 588515; active = well fitted curve in the direction sought with a large enough effect in the signal ratio, with a control signal flat; the % refers to the signal ratio; note: % is set by controls: 0 for no effect and ±100 for the full control effect). The conditions noted are these: AR-UAS-bla HEK293, beta-lactamase ratio, agonist 16 h; stronger effect = higher value. In short, it runs like this:
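EC50 and efficacy came from Hill fits of titrations (up to 92 uM) normalized to 30 nM R1881 as 100% and DMSO as 0%. Compound exposure was 16 h at 37 C on AR-UAS-bla HEK293 cells, with a 405/460/530 nm CCF4 fluorescence read.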

Where “and” joins values, the source holds several entries; their conditions need not be identical. Equal entries are not always repeated. Records with an inconclusive call do not appear. Calls of active or inactive are those of the source. Unless noted, the rule behind the calls is not given here.

Peroxisome proliferator-activated receptor gamma (Homo sapiens), sequence (P37231 whole entry, looked up): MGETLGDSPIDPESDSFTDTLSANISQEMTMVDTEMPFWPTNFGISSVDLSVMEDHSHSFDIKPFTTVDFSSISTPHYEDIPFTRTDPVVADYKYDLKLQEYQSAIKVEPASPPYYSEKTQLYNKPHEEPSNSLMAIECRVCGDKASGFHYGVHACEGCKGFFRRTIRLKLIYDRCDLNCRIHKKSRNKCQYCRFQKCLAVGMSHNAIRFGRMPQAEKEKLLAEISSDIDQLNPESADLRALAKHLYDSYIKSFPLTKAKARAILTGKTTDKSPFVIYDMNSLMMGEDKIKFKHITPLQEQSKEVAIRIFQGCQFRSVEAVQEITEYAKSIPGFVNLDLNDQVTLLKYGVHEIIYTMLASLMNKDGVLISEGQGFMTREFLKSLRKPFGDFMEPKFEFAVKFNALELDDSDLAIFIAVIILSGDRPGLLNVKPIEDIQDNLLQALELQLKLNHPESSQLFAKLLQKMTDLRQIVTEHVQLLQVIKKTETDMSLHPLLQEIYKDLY
Nuclear receptor subfamily 1 group I member 2 (Rattus norvegicus), sequence (Q9R1A7 whole entry, looked up): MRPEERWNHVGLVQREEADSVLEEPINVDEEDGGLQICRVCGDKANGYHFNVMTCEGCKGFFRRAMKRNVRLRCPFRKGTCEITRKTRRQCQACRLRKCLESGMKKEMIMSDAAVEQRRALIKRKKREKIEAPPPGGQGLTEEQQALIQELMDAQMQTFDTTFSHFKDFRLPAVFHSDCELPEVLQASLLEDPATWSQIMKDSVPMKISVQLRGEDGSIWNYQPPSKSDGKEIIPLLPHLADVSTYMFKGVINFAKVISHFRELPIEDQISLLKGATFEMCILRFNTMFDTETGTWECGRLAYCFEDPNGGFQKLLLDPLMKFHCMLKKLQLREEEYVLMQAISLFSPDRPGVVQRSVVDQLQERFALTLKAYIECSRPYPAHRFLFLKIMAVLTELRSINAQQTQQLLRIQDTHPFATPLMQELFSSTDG
Glucocorticoid receptor (Homo sapiens), sequence (P04150 whole entry, looked up): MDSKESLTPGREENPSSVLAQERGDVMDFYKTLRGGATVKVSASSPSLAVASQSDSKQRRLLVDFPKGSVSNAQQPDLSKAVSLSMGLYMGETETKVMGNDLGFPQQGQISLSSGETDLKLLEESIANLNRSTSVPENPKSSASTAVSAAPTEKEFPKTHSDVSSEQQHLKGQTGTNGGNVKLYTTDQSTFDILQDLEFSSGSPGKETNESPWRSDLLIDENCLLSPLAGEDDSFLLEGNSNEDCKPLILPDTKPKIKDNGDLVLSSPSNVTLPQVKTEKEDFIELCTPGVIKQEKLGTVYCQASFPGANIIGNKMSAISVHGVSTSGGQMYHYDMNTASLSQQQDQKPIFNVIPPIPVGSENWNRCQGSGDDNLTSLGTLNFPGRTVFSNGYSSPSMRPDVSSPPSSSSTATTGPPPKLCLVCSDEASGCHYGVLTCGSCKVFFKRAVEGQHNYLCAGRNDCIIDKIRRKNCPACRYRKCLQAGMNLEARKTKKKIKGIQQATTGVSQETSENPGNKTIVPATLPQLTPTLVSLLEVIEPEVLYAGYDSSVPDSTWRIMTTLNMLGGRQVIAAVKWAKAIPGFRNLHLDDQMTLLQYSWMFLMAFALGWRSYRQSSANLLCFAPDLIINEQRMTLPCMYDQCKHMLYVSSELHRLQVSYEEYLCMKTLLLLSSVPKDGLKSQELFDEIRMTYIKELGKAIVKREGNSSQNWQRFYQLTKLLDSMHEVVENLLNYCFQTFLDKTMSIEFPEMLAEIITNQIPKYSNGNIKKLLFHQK
Muscarinic acetylcholine receptor M1 (Rattus norvegicus), sequence (P08482 whole entry, looked up): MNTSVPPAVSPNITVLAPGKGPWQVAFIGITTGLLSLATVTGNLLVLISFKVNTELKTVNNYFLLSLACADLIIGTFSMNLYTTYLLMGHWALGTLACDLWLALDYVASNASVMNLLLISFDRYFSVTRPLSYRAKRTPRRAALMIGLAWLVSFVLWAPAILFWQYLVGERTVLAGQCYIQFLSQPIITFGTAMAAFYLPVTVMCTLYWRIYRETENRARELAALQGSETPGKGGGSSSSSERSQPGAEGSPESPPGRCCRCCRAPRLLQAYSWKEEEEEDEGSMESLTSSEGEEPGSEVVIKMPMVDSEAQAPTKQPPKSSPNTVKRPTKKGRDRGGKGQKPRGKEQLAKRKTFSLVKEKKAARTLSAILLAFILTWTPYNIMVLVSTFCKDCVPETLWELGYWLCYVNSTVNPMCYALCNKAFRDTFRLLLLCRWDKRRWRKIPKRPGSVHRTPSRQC
Estrogen receptor (Homo sapiens), sequence (P03372 whole entry, looked up): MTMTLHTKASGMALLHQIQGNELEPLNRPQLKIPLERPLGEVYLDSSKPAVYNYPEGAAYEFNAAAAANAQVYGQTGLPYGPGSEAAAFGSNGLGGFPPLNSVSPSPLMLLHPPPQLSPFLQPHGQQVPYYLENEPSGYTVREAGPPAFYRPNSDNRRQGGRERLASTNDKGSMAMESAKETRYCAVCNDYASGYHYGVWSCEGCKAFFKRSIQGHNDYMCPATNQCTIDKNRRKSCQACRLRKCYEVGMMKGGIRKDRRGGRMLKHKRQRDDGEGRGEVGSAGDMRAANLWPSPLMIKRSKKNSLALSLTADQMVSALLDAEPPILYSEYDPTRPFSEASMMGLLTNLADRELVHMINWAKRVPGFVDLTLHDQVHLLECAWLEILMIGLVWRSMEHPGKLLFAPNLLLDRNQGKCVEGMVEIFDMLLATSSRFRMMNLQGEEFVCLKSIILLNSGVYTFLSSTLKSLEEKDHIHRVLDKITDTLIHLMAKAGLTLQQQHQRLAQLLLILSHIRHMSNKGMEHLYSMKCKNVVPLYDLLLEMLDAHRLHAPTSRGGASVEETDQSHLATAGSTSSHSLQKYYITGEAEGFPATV
Retinoic acid receptor RXR-alpha (Homo sapiens), sequence (P19793 whole entry, looked up): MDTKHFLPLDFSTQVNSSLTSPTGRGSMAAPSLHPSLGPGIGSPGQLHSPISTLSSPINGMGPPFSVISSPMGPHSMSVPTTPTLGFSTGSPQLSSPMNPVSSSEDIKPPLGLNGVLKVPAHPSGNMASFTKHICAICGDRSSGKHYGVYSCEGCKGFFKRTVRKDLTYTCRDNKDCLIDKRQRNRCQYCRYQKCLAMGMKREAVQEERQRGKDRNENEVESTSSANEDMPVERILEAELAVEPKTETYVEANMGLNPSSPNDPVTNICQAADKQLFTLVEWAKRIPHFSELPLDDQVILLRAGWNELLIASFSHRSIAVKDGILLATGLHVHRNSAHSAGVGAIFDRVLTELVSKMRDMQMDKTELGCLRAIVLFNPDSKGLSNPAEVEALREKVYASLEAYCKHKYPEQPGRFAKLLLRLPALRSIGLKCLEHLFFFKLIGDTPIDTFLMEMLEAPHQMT
Bile acid receptor (Homo sapiens), sequence (Q96RI1 whole entry, looked up): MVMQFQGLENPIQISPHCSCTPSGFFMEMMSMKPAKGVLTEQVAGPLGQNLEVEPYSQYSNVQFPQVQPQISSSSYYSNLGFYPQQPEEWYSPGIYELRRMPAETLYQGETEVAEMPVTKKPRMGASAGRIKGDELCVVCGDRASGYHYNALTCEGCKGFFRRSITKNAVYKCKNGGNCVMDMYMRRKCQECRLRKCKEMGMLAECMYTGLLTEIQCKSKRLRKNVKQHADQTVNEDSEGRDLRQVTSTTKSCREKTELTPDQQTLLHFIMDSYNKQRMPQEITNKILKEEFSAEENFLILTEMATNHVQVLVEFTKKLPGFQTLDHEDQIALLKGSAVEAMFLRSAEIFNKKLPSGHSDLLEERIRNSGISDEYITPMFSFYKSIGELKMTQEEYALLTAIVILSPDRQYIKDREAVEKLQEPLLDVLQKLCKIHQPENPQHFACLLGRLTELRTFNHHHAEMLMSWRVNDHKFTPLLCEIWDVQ
Peroxisome proliferator-activated receptor delta (Homo sapiens), sequence (Q03181 whole entry, looked up): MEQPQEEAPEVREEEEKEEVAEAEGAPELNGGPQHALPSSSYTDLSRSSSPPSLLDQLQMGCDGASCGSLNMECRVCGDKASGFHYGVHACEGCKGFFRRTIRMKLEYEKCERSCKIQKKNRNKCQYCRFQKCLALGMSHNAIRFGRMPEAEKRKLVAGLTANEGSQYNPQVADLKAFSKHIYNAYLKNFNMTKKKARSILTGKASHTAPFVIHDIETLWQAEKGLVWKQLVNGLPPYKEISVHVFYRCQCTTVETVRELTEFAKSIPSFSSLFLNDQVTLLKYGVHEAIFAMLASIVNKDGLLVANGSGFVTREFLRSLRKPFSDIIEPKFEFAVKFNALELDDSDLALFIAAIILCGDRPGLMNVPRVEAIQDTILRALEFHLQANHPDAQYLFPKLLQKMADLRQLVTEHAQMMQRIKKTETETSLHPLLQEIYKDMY

Regarding `Nc1c(C(=O)NCc2ccco2)c2nc3ccccc3nc2n1CCN1CCCCC1`, the Potency in [1] was 7.94 µM (active).
Take `CCCCCCCCCCCCCC(=O)O[C@H]1[C@@H](C)[C@@]2(O)[C@@H](C=C(CO)C[C@]3(O)C(=O)C(C)=C[C@@H]23)C2C(C)(C)[C@]21OC(C)=O` (stereo not given in full): the Potency in experiment [2] is 0.02 µM (active). Further, the Potency result in experiment [3] was “inactive”.
As for `CN1[C@@H]2CC[C@H]1CC(O[C@@H](c1ccccc1)c1ccccc1N)C2` (stereo not given in full), the molecule was classed as inactive in [4]. Moreover, the Potency was 0.0141 µM (active) in experiment [2] and 0.0071 µM (active) in experiment [3].
`C=CCN1C[C@@H](C)N([C@H](c2ccc(C(=O)N(CC)CC)cc2)c2cccc(OC)c2)C[C@H]1C`: the molecule was classed as inactive in experiment [4]. Moreover, in experiment [2], the Potency was 14.1 µM (active).
For the molecule `CC(C)(C)NC[C@H](O)c1ccccc1Cl`, the result in [4] was inactive.
On to `Ic1ccccc1CN[C@@H]1C2CCN(CC2)[C@H]1C(c1ccccc1)c1ccccc1`, for which the Potency in experiment [5] was 12.6 µM (active). Also, the Potency result in experiment [3] is “inactive”.
For the molecule `CCCC[N+]1(C)[C@@H]2CC(OC(=O)[C@@H](CO)c3ccccc3)C[C@H]1[C@H]1O[C@H]12` (stereo not given in full), the result in [4] was inactive. Also, the Potency in experiment [2] is 0.141 µM (active); in [3] it was 0.562 µM (active).
`NC(N)=Nc1ccc2[nH]c3c(c2c1)C[C@]1(O)[C@@H]2Cc4ccc(O)c5c4[C@]1(CCN2CC1CC1)[C@H]3O5`: the Potency in experiment [5] is 12.6 µM (active); in experiment [2], 3.55 µM (active); in [3], 7.94 µM (active).
As for `O=C(CCl)c1ccccc1`, the max response in experiment [6] was 18.1%; in experiment [10], -5.24% (inactive) and -3.68% (inactive). Also, the Potency entry in experiment [7] and in experiment [8] was “inactive” each time. Moreover, the activation in experiment [9] is 0.721% (inactive). The call in experiment [11] was inactive.
As for `CCCCCCCCn1sccc1=O`, the Potency result in experiment [12] and in [13] was “inactive” throughout. Besides, in experiment [9], the activation was -0.619% (inactive) and -1.03% (inactive).
Turning to `N#CSCSC#N`, the Potency in [8] was 35.5 µM (active).
Regarding `C(=NC1CCCCC1)=NC1CCCCC1`, the Potency entry in experiment [14] and in experiment [15] was “inactive” each time. Further, the activation in experiment [9] is 0.442% (inactive) and -0.633% (inactive). For the same molecule, in experiment [16], the Potency was 53.1 µM (active). Besides, the max response in [10] is 0.443% (inactive) and 0.275% (inactive). In addition, in experiment [11], the result was inactive.
For `C#CCO`, the Potency result in [12], in experiment [7], in [13] and in experiment [17] was “inactive” in each case. Besides, the max response was 29.5% in experiment [6], 24.4% (inactive) in experiment [18] and 1.29% (inactive) in experiment [10]. For the same molecule, in experiment [11], the molecule was classed as inactive.
In the case of `O=[N+]([O-])c1cc(C(F)(F)F)cc([N+](=O)[O-])c1Cl`, the Potency result in [14], in [15], in [12], in experiment [13], in experiment [17] and in [16] was “inactive” each time. Also, the max response was 32.3% in [6], 20% (inactive) in experiment [18] and -2.25% (inactive) in experiment [10]. Besides, in experiment [9], the activation is -0.593% (inactive). In experiment [11], the molecule was called inactive.
For the molecule `c1ccc2cc3c(cc2c1)-c1cccc2cccc-3c12`, the max response in experiment [19] is 21%; in experiment [10], 5.83% (inactive) and 4.65% (inactive). For the same molecule, the Potency in experiment [17] is 2.82 µM (active); in [9] it was 7.08 µM (active) and 4.47 µM (active).
With `COP(=O)(OC)O/C(=C\Cl)c1cc(Cl)c(Cl)cc1Cl`, the Potency result in experiment [14] and in [16] was “inactive” in each case. The figures for the activation in experiment [20] and in [9] were -13% (inactive) and -1.17% (inactive), respectively. For the same molecule, in experiment [10], the max response is 1.57% (inactive).
In the case of `C[C@@H]1CC[C@@]2(OC1)O[C@H]1[C@@H](O)[C@H]3[C@@H]4CC[C@H]5C[C@@H](O[C@@H]6O[C@H](CO)[C@H](O[C@@H]7O[C@H](CO)[C@@H](O)[C@H](O[C@@H]8OC[C@@H](O)[C@H](O)[C@H]8O)[C@H]7O[C@@H]7O[C@H](CO)[C@@H](O)[C@H](O[C@@H]8O[C@H](CO)[C@@H](O)[C@H](O)[C@H]8O)[C@H]7O)[C@H](O)[C@H]6O)[C@H](O)C[C@]5(C)[C@H]4CC[C@]3(C)[C@H]1[C@@H]2C`, in [11], the outcome was inactive.
As for `Oc1c(Br)c(Br)c(Br)c(Br)c1Br`, the Potency in [15] is 28.2 µM (active); in experiment [12], 39.8 µM (active). Further, the molecule was classed as inactive in experiment [11].
As to `OC(c1ccc(Cl)cc1)(c1ccc(Cl)cc1)C(Cl)(Cl)Cl`, the Potency entry in [15], in experiment [12], in experiment [13], in experiment [17] and in experiment [16] was “inactive” throughout. Moreover, the max response in experiment [19] is -15%; in experiment [18], 3.94% (inactive); in [10], -0.762% (inactive) and 6.21% (inactive). Further, the activation in experiment [9] is -0.969% (inactive). Moreover, the call in experiment [11] was inactive.
